This note sets out measurements from PubChem BioAssay (NCATS).

Holding throughout (assay): qHTS profiling for inhibitors of Plasmodium falciparum proliferation (AID 504749); further: nearly all actives have a fitted effect of over 60% in size
Details in all cases: P. falciparum in erythrocytes, SYBR Green DNA, 72 h; series mostly up to 28.7 µM
On the technique in general: qHTS replaces the single test concentration by a dilution series.

Test [1] relates to CP238. The method in brief:
(§1)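 In a 72 h erythrocytic culture (37 C, humidified, 5% CO2) at 2.5% hematocrit and 0.3% starting parasitemia, compounds were tested; SYBR Green I in detergent lysis buffer stained parasite DNA overnight.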

Test [2] relates to CP247. The method in brief: as §1
The test system of test [3] is CP250. The method in brief:
as §1

In test [4] the test system is CP252. The method in brief: as §1
Test [5] concerns CP256. In short, it runs like this: as §1
For test [6], the system named is CP260. The method in brief: as §1
Test [7] deals with CP262. In short, it runs like this: as §1
The test system of test [8] is CP265. The method in brief:
as §1

For test [9], the system named is CP266. The method in brief:
as §1

The test system of test [10] is CP268. In short, it runs like this:
as §1

Test [11] relates to CP269. The method in brief: as §1
For test [12], the system named is CP286. In short, it runs like this:
as §1

Test [13] relates to CP297. In short, it runs like this:
as §1

For test [14], the system named is CP305. In short, it runs like this:
as §1

Test [15] concerns CP315. In short, it runs like this: as §1
The test system of test [16] is CP325. The method in brief: as §1
Test [17] has as its system CP329. The method in brief:
as §1

In test [18] the test system is CP335. The method in brief:
as §1

The subject of test [19] is DFO2036. In short, it runs like this: as §1
Test [20] deals with CP291. In short, it runs like this:
as §1

Records with an inconclusive call do not appear. Calls of active or inactive are those of the source. The call rests on the fitted dose curve; in most records, active means well fitted inhibition curve with a large enough effect; inconclusive means small, poorly fitted or top-dose-only effect; inactive means flat fitted curve, though single readings scatter.
Potency means the concentration at half of the fitted maximal effect.

As for `O=C1c2c(O)cccc2Cc2cccc(O)c21`, the Potency entry in [1], in test [2], in test [3], in test [4], in [5] and in test [6] was “inactive” each time. For the same compound, the Potency result in test [7], in test [8], in test [9], in test [10], in [11] and in test [12] was “inactive” throughout. For the same compound, the Potency result in [13], in test [14], in test [15], in test [16], in [17] and in test [18] was “inactive” each time. Also, the Potency result in test [19] was “inactive”.
For the compound `O=S(=O)(O)c1cc(I)c(O)c2ncccc12`, the Potency entry in [1], in test [2], in [3], in test [4], in [5] and in test [7] was “inactive” throughout. Further, the Potency result in test [8], in [9], in test [10], in test [11], in [12] and in [20] was “inactive” throughout. Also, the Potency result in [13], in [14], in test [15], in [16], in [17] and in test [18] was “inactive” throughout. Also, the Potency result in test [19] is “inactive”.
For `NCC(=O)CCC(=O)O`, the Potency result in test [1], in [2], in test [3], in test [4], in [5] and in test [6] was “inactive” each time. In addition, the Potency result in test [7], in test [8], in [9], in test [10], in test [11] and in test [12] was “inactive” in each case. Besides, the Potency result in test [20], in test [14], in test [15], in [16], in test [17] and in test [19] was “inactive” throughout.
As for `CC[C@@]1(c2ccccc2)NC(=O)N(C)C1=O`, the Potency result in test [1], in [2], in test [3], in [4], in test [5] and in [6] was “inactive” each time. Further, the Potency result in [8], in [9], in test [10], in test [11], in test [12] and in test [20] was “inactive” each time. The Potency entry in test [13], in test [14], in test [15], in [16], in test [17] and in test [18] was “inactive” each time. In [19], the Potency entry is “inactive”.
Regarding `Cc1cc2c(cc1S(N)(=O)=O)S(=O)(=O)CCC2`, the Potency result in [1], in [2], in test [3], in [4], in test [5] and in test [6] was “inactive” throughout. Moreover, the Potency entry in test [7], in [8], in test [9], in test [10], in test [11] and in test [12] was “inactive” throughout. Besides, the Potency entry in test [20], in test [13], in [14], in [15], in test [16] and in test [17] was “inactive” in each case. For the same compound, the Potency result in test [19] is “inactive”.
Consider `Cc1cc(N)c2ccccc2[n+]1CCCCCCCCCC[n+]1c(C)cc(N)c2ccccc21`, for which the Potency in test [1] is 0.282 µM (active); in [2] it was 1.58 µM (active); in [3] it was 0.708 µM (active); in test [4], 0.447 µM (active); in test [5], 0.0794 µM (active); in test [6], 0.631 µM (active). Also, the Potency in test [7] is 0.181 µM (active); in test [8] it was 0.0004 µM (active); in test [10] it was 0.572 µM (active); in test [11], 0.51 µM (active); in [12], 0.447 µM (active); in [20], 0.405 µM (active). In addition, the Potency in test [13] was 0.405 µM (active); in test [14], 0.228 µM (active); in test [15] it was 0.721 µM (active); in test [16], 0.572 µM (active); in [17], 0.642 µM (active); in test [19], 0.0794 µM (active).
Take `CC1=C(CC(=O)O)c2cc(F)ccc2/C1=C\c1ccc(S(C)=O)cc1` (configuration not stated): the Potency result in test [1], in [2], in test [3], in test [4], in [5] and in [6] was “inactive” each time. Besides, the Potency entry in test [7], in test [8], in [10], in test [11], in test [12] and in test [20] was “inactive” throughout. Besides, the Potency entry in [13], in [14], in test [15], in [16], in test [17] and in [18] was “inactive” throughout. Moreover, in test [19], the Potency result was “inactive”.
On to `Nc1ncnc2c1ncn2[C@@H]1O[C@H](CO)[C@@H](O)[C@H]1O`, for which the Potency result in [1], in test [2], in test [3], in test [4], in test [5] and in test [6] was “inactive” each time. The Potency entry in test [7], in test [8], in [9], in test [10], in test [11] and in test [12] was “inactive” throughout. Also, the Potency entry in [20], in test [14], in test [15], in test [16], in [17] and in [18] was “inactive” throughout. Besides, the Potency result in test [19] is “inactive”.
On to `CC1(C)OC(=O)NC1=O`, for which the Potency result in test [1], in test [2], in [3], in test [4], in test [5] and in [7] was “inactive” throughout. Moreover, the Potency entry in test [8], in test [9], in test [10], in test [11], in test [12] and in test [20] was “inactive” in each case. Besides, the Potency entry in test [13], in test [14], in [15], in test [16], in test [17] and in [18] was “inactive” in each case. For the same compound, the Potency entry in test [19] is “inactive”.
As for `NCCNCCNCCN`, the Potency entry in test [1], in test [2], in test [3], in test [4], in test [5] and in [6] was “inactive” each time. The Potency result in [7], in test [8], in test [9], in test [10], in test [11] and in test [12] was “inactive” each time. For the same compound, the Potency result in [20], in test [13], in test [14], in test [15], in test [16] and in test [17] was “inactive” in each case. Besides, the Potency entry in test [19] is “inactive”.
With `C[C@H]1O[C@@H](n2cc(F)c(=O)[nH]c2=O)[C@H](O)[C@@H]1O`, the Potency result in [1], in test [2], in [3], in test [4], in [5] and in test [6] was “inactive” in each case. Further, the Potency result in test [7], in test [8], in test [10], in test [11], in [12] and in test [20] was “inactive” each time. The Potency result in test [13], in test [14], in test [15], in test [16], in [17] and in [18] was “inactive” each time. In [19], the Potency result is “inactive”.
Consider `NC(CSCC(=O)O)C(=O)O` (configuration not stated), for which the Potency result in test [1], in test [2], in [3], in test [4], in test [5] and in test [6] was “inactive” each time. Besides, the Potency result in test [7], in test [8], in [10], in test [11], in test [12] and in test [20] was “inactive” each time. Further, the Potency entry in test [13], in [14], in test [15], in test [16], in [17] and in [18] was “inactive” in each case. The Potency entry in test [19] is “inactive”.
`Nc1nc2c(ncn2CCC(CO)CO)c(=O)[nH]1`: the Potency result in test [1], in [2], in [3], in [4], in test [5] and in [6] was “inactive” each time. Moreover, the Potency result in test [7], in test [8], in [10], in [11], in [12] and in test [20] was “inactive” in each case. Further, the Potency result in test [13], in test [14], in [15], in [16], in [17] and in test [18] was “inactive” in each case. Besides, the Potency entry in test [19] was “inactive”.
`COC(=O)C1=C(C)NC(C)=C(C(=O)OC)C1c1ccccc1[N+](=O)[O-]`: the Potency entry in [1], in test [4], in test [5], in [7], in [8] and in test [9] was “inactive” each time. Besides, the Potency entry in test [10], in test [11], in [12], in test [20], in test [13] and in test [14] was “inactive” throughout. The Potency result in [15], in [16], in test [17], in test [18] and in [19] was “inactive” throughout.
